Each structure is given as a SMILES string. Activity calls are given as the source filed them.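 How the source made its calls: active means viability at or below 10% of carrier control in both of two separate runs; inconclusive means viability at or below 10% in only one of the two runs; inactive means the rest.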

The nature of this experiment: SK-BR-3 cell growth inhibitors, pilot screen, 24 h, human (AID 572).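 Further: compound exposure lasted between 18 and 24 h rather than exactly 24 h; 100% = carrier-treated control wells.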 As to conditions: SK-BR-3 viability, CellTiter-Glo luminescence, at 10 µM, hits give low values. (In general: Cellular ATP, detected with luciferase, serves as a proxy for viable cell number.)
With `CCC(=O)Nc1c2c(nn1-c1ccccc1C)CSC2`, the viability (in general, a read-out of living cells in per cent, often relative to untreated cells) was 86.5% (inactive).
The same measure for `CCOC(=O)C1CCN(C(=O)COc2ccc(Cl)cc2Cl)CC1`: 109% (inactive); for `CC1CC(=O)C2=C(C1)OC(N)=C(C#N)C2c1coc2ccccc2c1=O` (stereo not given): 108% (inactive); for `CN(C1CCS(=O)(=O)C1)S(=O)C12CC3CC(CC(C3)C1)C2` (stereo not given): 83% (inactive).
For `S=c1[nH]nc(Cc2ccccc2)n1-c1ccccc1`, the viability was 108% (inactive).
The result for `Cc1cccc(Cc2nnc(NC(=O)c3cccc(S(=O)(=O)N4CCOCC4)c3)s2)c1` reads 107% (inactive); that for `COC(=O)[C@H](C)NC(=O)Nc1cc(OC)ccc1OC`, 121% (inactive).
The same measure for `COc1ccccc1NC(=O)C1=C(C)Nc2nnnn2C1c1ccccc1OC` (stereo not given): 94% (inactive); for `Cn1c(CNc2nc(-c3ccccc3)cs2)nnc1SCC(=O)N1CCc2ccccc21`: 96.5% (inactive).
The result for `CCOC(=O)N1CCN(C(=O)c2n[nH]c(=O)c3ccccc23)CC1` reads 85% (inactive); that for `O=C(CN1CCCN(S(=O)(=O)c2ccc(Br)cc2)CC1)Nc1ccc2cn[nH]c2c1`, 106% (inactive); that for `O=C(OCc1ccccc1F)c1ccc2c(c1)OCCO2`, 122% (inactive).
As to `CCN(CC)S(=O)(=O)c1ccc2c(c1)nc(SCC(=O)NC1CC1)n2-c1ccccc1OC`, the viability was 92.5% (inactive).
In the case of `CCC(Sc1nc2sc(C(=O)OC)c(C)c2c(=O)n1N)C(=O)NCC1CCCO1` (stereo not given), the viability is 102% (inactive).
The same measure for `O=C(COc1ccccc1)Nc1ccc(-c2nnc(-c3ccco3)o2)cc1`: 128% (inactive).
The result for `O=C(CSc1nnnn1C1CCCC1)Nc1cccc(NC(=O)c2ccco2)c1` reads 91.5% (inactive).
As for `CCCCCc1c(O)nc(SCC(=O)NCC2CCCO2)[nH]c1=O` (stereo not given), the viability is 96% (inactive).
The same measure for `c1ccc(N=P(c2nc3ccccc3o2)(N2CCOCC2)N2CCOCC2)cc1`: 119% (inactive); for `Cc1nn(S(=O)(=O)N2CCCCC2)c(C)c1Br`: 95% (inactive).
Regarding `Cc1cc2oc(=O)cc(C)c2c(=O)o1`, the viability was 101% (inactive).
The result for `N#CCCn1ccc(NC(=O)c2ccc(Cl)cc2)n1` reads 79% (inactive); that for `S=c1[nH]nc(-c2ccco2)n1-c1cccc2ccccc12`, 102% (inactive); that for `CCOC(=O)c1c(-c2ccc(C)o2)csc1NC(=O)COC(=O)c1cccs1`, 93% (inactive).
On to `CCOc1cc2[nH]c(=O)n(CCCCC(=O)N3CCCCCC3)c(=O)c2cc1OCC`, for which the viability was 90% (inactive).
The result for `Clc1ccc(-n2ncc3c(NCCCn4ccnc4)ncnc32)cc1` reads 87% (inactive).
The result for `COc1ccc(OC)c(C2C3=C(CCCC3=O)Nc3c2c(=O)n(C)c(=O)n3C)c1` (stereo not given) reads 106% (inactive).
`COc1ccc(NC(=O)CN2CCN(CC(=O)Nc3cc(OC)cc(OC)c3)CC2)cc1`: the viability was 79% (inactive).
With `Clc1cc2c(c(Cn3cnc4ccccc43)c1)OCOC2`, the viability is 109% (inactive).
The same measure for `N#Cc1c2n(c(=S)n(-c3ccccn3)c1=O)CCCCC2`: 81.5% (inactive); for `N#Cc1c(NC(=O)c2ccc(Br)o2)n(-c2ccccc2)c2nc3ccccc3nc12`: 86.5% (inactive); for `COCCn1nnnc1C(c1ccc(OC)cc1)N1CCN(c2ccccc2F)CC1` (stereo not given): 100% (inactive).
Consider `COc1cc(-c2nnc(SCc3c(F)cccc3Cl)o2)cc(OC)c1OC`, for which the viability is 70.5% (inactive).
The result for `COC(=O)Cc1c(C)nc2nc(-c3ccco3)[nH]n2c1=O` reads 110% (inactive); that for `CCOC(=O)CSc1nc2cccnc2n1-c1ccc(F)cc1`, 108% (inactive); that for `COCCn1c(NCc2ccc(C)cc2)nc2c1c(=O)[nH]c(=O)n2C`, 108% (inactive).
The same measure for `Clc1ccc2nc(N3CCCCC3)[nH]c2c1`: 90.5% (inactive); for `Cc1nnc(C)c2c(C)n(-c3ccc(Br)cc3)c(C)c12`: 110% (inactive).
The same measure for `O=C(NCC(F)(F)F)N1CCOCC1`: 96% (inactive); for `O=C(O)CC1SC(=Nc2cccc(C(F)(F)F)c2)NC1=O` (stereo not given): 111% (inactive).
Turning to `COc1ccc2c(c1)OC(O)(C(F)F)CC2=O` (stereo not given), the viability was 116% (inactive).

The record behind these values is PubChem BioAssay.
